One molecule from article PMC5540273 (PLoS ONE, 2017) can be followed below.

Some test systems named below: PKN1; PKN2; PLK1; PLK2; PLK3; PLK4.
Common to all, as to details: concentration: 1 μM, replicates: in singlicate; 1 µM; n = 1
A further experiment relates to T1, PIP5K2C.
T1 construct: gene PIP4K2C

For a further experiment, the system named is T2, PKAC-alpha.
T2 construct: gene PRKACA

Another experiment deals with T3, PKAC-beta.
T3 construct: gene PRKACB

Where “and” joins values, the source holds several entries; their conditions need not be identical. Identical values can stand only once.
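Further: KINOMEscan kinase panel screen.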

Consider `COc1ccc(-c2nc3n(c2-c2ccncc2)CCC3)cc1` [SKF-104493], for which the “%Inh” value in the experiment on PIP5K2C is 0% and 9%; in the experiment with PKAC-alpha, 5% and 0%; with PKAC-beta, 7% and 0%; with PKN1 it was 7% and 0%; with PKN2, 23% and 0%; in the experiment with PLK1, 22% and 0%. The “%Inh” value in the experiment with PLK2 is 11% and 0%; with PLK3 it was 1% and 0%; in the experiment with PLK4, 0% and 15%.
